# Results taken from PubChem BioAssay (EPA / NIEHS).
# Where “and” joins values, the source holds several entries; their conditions need not be identical. Equal values may be shown once. Inconclusive results are not listed. Some structures have more than one record in an assay (separate samples or runs), and their calls can disagree. Calls of active or inactive are those of the source. Rule for the calls, unless noted: active = hit-call score of the fitted dose curve at least 0.9, where 1 is the maximum; inconclusive = response in the unintended direction; inactive = score below 0.9.
# Columns and labels:
# [1] = read-out: Cellular tumor antigen p53 (Homo sapiens) (UniProt P04637); experiment: LTEA_HepaRG_TP53: Life Technologies and Expression Analysis (LTEA) Assay for Tumor Protein P53 (TP53) using HepaRG (AID 2283537; active = hit-call score of the fitted dose curve at least 0.9, where 1 is the maximum; inactive = score below 0.9); conditions: mRNA level, 48 h; actives raise or lower the signal
# Procedure, shortened: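 Differentiated HepaRG cells in serum-free induction medium exposed 48 h in duplicate to 8 half-log concentrations, top 100 uM, 0.5% DMSO. TP53 mRNA by TaqMan qRT-PCR (Fluidigm), normalized to ACTB, GAPDH, POLR2A; fitted bidirectionally versus DMSO.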
# [2] = read-out: UDP glucuronosyltransferase (UGT1A1), UGT1A1 (gene 54658); experiment: LTEA_HepaRG_UGT1A1: Life Technologies and Expression Analysis (LTEA) Assay for UDP glucuronosyltransferase (UGT1A1) using HepaRG (AID 2283538; active = hit-call score of the fitted dose curve at least 0.9, where 1 is the maximum; inactive = score below 0.9); conditions: mRNA level, 48 h; actives raise or lower the signal
# Procedure, shortened: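 Readout is UGT1A1 transcript level by qRT-PCR, normalized to three housekeeping genes, after 48 h chemical treatment of HepaRG cells. Concentrations ran from 100 uM down in half-log steps with 0.5% DMSO, and gain or loss relative to DMSO was fitted.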
# [3] = read-out: UDP glucuronosyltransferase (UGT1A6), UGT1A6 (gene 54578); experiment: LTEA_HepaRG_UGT1A6: Life Technologies and Expression Analysis (LTEA) Assay for UDP glucuronosyltransferase (UGT1A6) using HepaRG (AID 2283539; active = hit-call score of the fitted dose curve at least 0.9, where 1 is the maximum; inactive = score below 0.9); conditions: mRNA level, 48 h; actives raise or lower the signal
# Procedure, shortened: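 Measures mRNA change in HepaRG hepatic cells exposed 48 h to chemicals (eight-point, maximum 100 uM, 0.5% DMSO vehicle) in serum-free induction medium. Expression normalized to endogenous controls; DMSO served as negative control and baseline.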
# [4] = read-out: X-box binding protein 1 (XBP1), XBP1 (gene 7494); experiment: LTEA_HepaRG_XBP1: Life Technologies and Expression Analysis (LTEA) Assay for X-box binding protein 1 (XBP1) using HepaRG (AID 2283540; active = hit-call score of the fitted dose curve at least 0.9, where 1 is the maximum; inactive = score below 0.9); conditions: mRNA level, 48 h; actives raise or lower the signal
# Procedure, shortened: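 Eight concentrations (half-log, highest 100 uM, 0.5% DMSO) tested in duplicate on HepaRG cells over 48 h in serum-free induction medium; qRT-PCR of XBP1 normalised to ACTB, GAPDH, POLR2A.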
# [5] = LTEA_HepaRG_LDH_cytotoxicity: Cytotoxicity Assessment in the Life Technologies and Expression Analysis (LTEA) Assay (AID 2283563);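 for AC50: LDH activity released into spent culture medium as a marker of cell death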
# Procedure, shortened: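 Spent-medium LDH after 48 h chemical exposure of HepaRG cells in serum-free induction medium; eight concentrations, half-log dilutions from 100 uM, duplicate wells, fitted upward relative to 0.5% DMSO.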
# [6] = ATG_XTT_Cytotoxicity: Cytotoxicity Assessment in the Attagene TRANS-FACTORIAL HepG2 Assay (AID 2283584);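 for AC50: XTT signal for cell number as viability in transfected HepG2 cells; cells exposed to compound for 24 h before reading; active means loss of viability signal versus DMSO baseline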
# Procedure, shortened: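 24 h chemical exposure of reporter-transfected HepG2; XTT signal loss vs DMSO indicates cytotoxicity.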
# [7] = TOX21_p53_BLA_p2_viability: Viability Assessment in the Tox21 HCT-116 p53 Agonism Beta-lactamase Assay, Phase 2 (AID 2283591);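 note: compound exposure lasted 16 h at 37 °C; actives lower the ATP signal meaning cytotoxicity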
# Procedure, shortened: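 HCT-116 p53-bla cells (4000/well) rested 5 h at 37C, then received compounds in DMSO (217-fold dilution) for 16 h at 37C, 5% CO2. After the CCF4 read, CellTiter-Glo was added; ATP luminescence was read after 30 min at room temperature.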
# [8] = molecular target: Cellular tumor antigen p53 (Homo sapiens) (UniProt P04637); experiment: TOX21_p53_BLA_p2_ratio: Tox21 HCT-116 p53 Agonism Beta-lactamase Assay, Ratio, Phase 2 (AID 2283592)
# Procedure, shortened: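 Human colon HCT116 cells with an inducible p53 beta-lactamase reporter are exposed to test chemicals for 16 h at 37C. Reporter induction is read as the 460/530 nm emission ratio after CCF4-AM loading, normalized to DMSO.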
# [9] = TOX21_p53_BLA_p3_viability: Viability Assessment in the Tox21 HCT-116 p53 Agonism Beta-lactamase Assay, Phase 3 (AID 2283593);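 note: cells exposed to compound for 16 h before reading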
# Procedure, shortened: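 HCT-116 cells (4000/well) rested 5 h at 37C, then got DMSO compounds by pin tool (217-fold dilution) for 16 h at 37C, 5% CO2. After the bla read, CellTiter-Glo was added and luminescence read at 30 min, room temperature.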
# [10] = molecular target: Cellular tumor antigen p53 (Homo sapiens) (UniProt P04637); experiment: TOX21_p53_BLA_p3_ratio: Tox21 HCT-116 p53 Agonism Beta-lactamase Assay, Ratio, Phase 3 (AID 2283596)
# Procedure, shortened: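 HCT116 p53-bla cells (4000/well) given compound in DMSO (217-fold dilution) after 5 h, incubated 16 h at 37C. CCF4-AM substrate 2 h at room temperature; 460/530 nm emission ratio, gain fitted against DMSO.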
# [11] = TOX21_p53_BLA_p4_viability: Viability Assessment in the Tox21 HCT-116 p53 Agonism Beta-lactamase Assay, Phase 4 (AID 2283597);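 note: hits lower the luminescence signal meaning cytotoxicity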
# Procedure, shortened: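 Luminescent ATP readout (CellTiter-Glo, 30 min, room temperature) in the same wells as the p53 bla ratio. HCT116 cells were treated for 16 h at 37C with DMSO-dissolved compounds.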
# [12] = molecular target: Cellular tumor antigen p53 (Homo sapiens) (UniProt P04637); experiment: TOX21_p53_BLA_p5_ratio: Tox21 HCT-116 p53 Agonism Beta-lactamase Assay, Ratio, Phase 5 (AID 2283599)
# Procedure, shortened: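 HCT-116 cells carrying a p53-inducible beta-lactamase reporter were seeded at 4000 cells/well and dosed after 5 h with compound in DMSO (217-fold dilution). After 16 h at 37C, CCF4-AM substrate was added for 2 h, and the 460/530 nm emission ratio was scored as gain-of-signal versus DMSO.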
# [13] = TOX21_p53_BLA_p5_viability: Viability Assessment in the Tox21 HCT-116 p53 Agonism Beta-lactamase Assay, Phase 5 (AID 2283600)
# Procedure, shortened: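 Seeded cells (4000/well) settle 5 h before compound addition. Plates then incubate 16 h at 37C, receive FRET substrate for 2 h, and finally CellTiter-Glo, with luminescence measured after a 30 min room-temperature incubation.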
# [14] = molecular target: Cellular tumor antigen p53 (Homo sapiens) (UniProt P04637); experiment: TOX21_p53_BLA_p4_ratio: Tox21 HCT-116 p53 Agonism Beta-lactamase Assay, Ratio, Phase 4 (AID 2283601)
# Procedure, shortened: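 HCT116 cells carrying an inducible beta-lactamase reporter were plated at 4000 cells/well, rested 5 h, then exposed to compounds in DMSO (217-fold dilution) for 16 h at 37C. CCF4-AM substrate was loaded 2 h at room temperature; 460/530 nm emission ratio scored gain-of-signal versus DMSO.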
# [15] = Tanguay_ZF_120hpf_YSE_legacy: (Legacy) Oregon State University Tanguay Lab 120 Hour Post-fertilization zebrafish Assay for Yolk Sac Edema (AID 2283634)
# Procedure, shortened: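 Single dechorionated embryos were held in sealed plates at 28C with test chemical (0.64% DMSO final) from 6 hpf until 120 hpf. Edema of the yolk sac was then recorded as a binary endpoint; non-mortality endpoints were skipped for dead embryos.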
# [16] = Tanguay_ZF_120hpf_AXIS_legacy: (Legacy) Oregon State University Tanguay Lab 120 Hour Post-fertilization zebrafish Assay for Body Axis Malformation (AID 2283635)
# Procedure, shortened: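 Each dechorionated embryo was exposed alone from 6 hpf, with DMSO at 0.64% (vol/vol) and trimethyltin chloride 5 uM as positive control. Axis malformation was recorded at 120 hpf unless the embryo had died.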
# [17] = Tanguay_ZF_120hpf_SNOU_legacy: (Legacy) Oregon State University Tanguay Lab 120 Hour Post-fertilization zebrafish Assay for Snout Malformation (AID 2283637)
# Procedure, shortened: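 Tropical 5D wild-type zebrafish embryos, dechorionated with pronase at 4 hpf, were exposed singly from 6 hpf to 120 hpf statically at 28C in 0.64% DMSO. Snout malformation was scored present/absent by brightfield microscopy, fitted against DMSO.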
# [18] = Tanguay_ZF_120hpf_JAW_legacy: (Legacy) Oregon State University Tanguay Lab 120 Hour Post-fertilization zebrafish Assay for Jaw Malformation (AID 2283638)
# Procedure, shortened: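 Wild-type 5D embryos, chorion removed at 4 hpf, dosed singly from 6 hpf; 28C static, sealed, foil-covered, to 120 hpf. Endpoint: jaw defect yes/no (brightfield); mortality excludes scoring.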
# [19] = Tanguay_ZF_120hpf_MORT_legacy: (Legacy) Oregon State University Tanguay Lab 120 Hour Post-fertilization zebrafish Assay for Mortality (AID 2283633)
# Procedure, shortened: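 Single dechorionated Tropical 5D embryos were held with test chemical (0.64% DMSO final) from 6 to 120 hpf at 28C under foil. Deaths at 24 or 120 hpf were recorded as binary calls, analysed for increase over DMSO controls.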
# [20] = Tanguay_ZF_120hpf_EYE_legacy: (Legacy) Oregon State University Tanguay Lab 120 Hour Post-fertilization zebrafish Assay for Eye Malformation (AID 2283636);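 note: binary presence or absence of eye malformation scored by brightfield in 120 hpf larvae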
# Procedure, shortened: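 Dechorionated wild-type Tropical 5D zebrafish embryos were exposed statically from 6 hpf, one per well, to 120 hpf at 28C in sealed, foil-covered plates with 0.64% DMSO. Eye malformation was scored present/absent by brightfield microscopy against DMSO controls.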
# Chain of Cellular tumor antigen p53 (Homo sapiens) (P04637 whole entry, looked up): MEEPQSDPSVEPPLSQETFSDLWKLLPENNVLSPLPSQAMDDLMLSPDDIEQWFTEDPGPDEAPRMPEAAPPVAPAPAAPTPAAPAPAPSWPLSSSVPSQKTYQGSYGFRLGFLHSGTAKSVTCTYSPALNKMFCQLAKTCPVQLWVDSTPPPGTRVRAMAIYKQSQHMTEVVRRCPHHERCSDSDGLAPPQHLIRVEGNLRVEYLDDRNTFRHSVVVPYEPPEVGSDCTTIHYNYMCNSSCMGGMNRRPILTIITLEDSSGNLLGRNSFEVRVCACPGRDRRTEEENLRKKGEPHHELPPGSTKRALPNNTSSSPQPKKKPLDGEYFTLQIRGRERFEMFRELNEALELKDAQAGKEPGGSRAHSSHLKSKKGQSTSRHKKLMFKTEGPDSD
smiles,measurement,setting,value
CCOCCOC(C)=O,outcome,[1],inactive
same,outcome,[2],inactive
same,outcome,[3],inactive
same,outcome,[4],inactive
same,outcome,[5],inactive
same,outcome,[6],inactive
same,outcome,[7],inactive
same,outcome,[8],inactive
same,outcome,[9],inactive
same,outcome,[10],inactive
same,outcome,[11],inactive
same,outcome,[12],inactive
same,outcome,[13],inactive
same,outcome,[14],inactive
same,outcome,[15],inactive
same,outcome,[16],inactive
same,outcome,[17],inactive
same,outcome,[18],inactive
Clc1ccc(C(c2ccccc2Cl)C(Cl)(Cl)Cl)cc1 (centres undefined),outcome,[1],inactive
same,outcome,[3],inactive
same,outcome,[4],inactive
same,AC50,[5],77.5 µM (active)
same,outcome,[6],inactive
same,AC50,[7],32.5 µM (active) and 55.2 µM (active)
same,AC50,[8],47.2 µM (active) and 74.1 µM (active)
same,AC50,[9],26.1 µM (active) and 68.2 µM (active)
same,AC50,[10],46.3 µM (active)
same,outcome,[10],inactive
same,AC50,[11],30.2 µM (active) and 62.2 µM (active)
same,AC50,[12],72.8 µM (active)
same,outcome,[12],inactive
same,AC50,[13],72.2 µM (active)
same,outcome,[13],inactive
same,AC50,[14],48.7 µM (active) and 76.4 µM (active)
same,outcome,[19],inactive
same,outcome,[15],inactive
same,outcome,[16],inactive
same,outcome,[17],inactive
Nn1cnnc1,outcome,[1],inactive
same,outcome,[2],inactive
same,outcome,[3],inactive
same,outcome,[4],inactive
same,outcome,[5],inactive
same,outcome,[6],inactive
same,outcome,[7],inactive
same,outcome,[8],inactive
same,outcome,[9],inactive
same,outcome,[10],inactive
same,outcome,[11],inactive
same,outcome,[14],inactive
same,outcome,[19],inactive
same,outcome,[15],inactive
same,outcome,[16],inactive
same,outcome,[20],inactive
same,outcome,[17],inactive
same,outcome,[18],inactive
CC#Cc1cc(C)nc(Nc2ccccc2)n1,outcome,[1],inactive
same,AC50,[2],8.68 µM (active)
same,outcome,[3],inactive
same,outcome,[4],inactive
same,AC50,[5],59.9 µM (active)
same,outcome,[7],inactive
same,outcome,[8],inactive
same,outcome,[9],inactive
same,outcome,[11],inactive
same,outcome,[13],inactive
same,outcome,[14],inactive
same,outcome,[19],inactive
same,outcome,[15],inactive
same,outcome,[20],inactive
same,outcome,[17],inactive
same,outcome,[18],inactive
CCCCCCCCCc1ccc(O)cc1,outcome,[1],inactive
same,outcome,[3],inactive
same,outcome,[4],inactive
same,outcome,[5],inactive
same,AC50,[6],151 µM (active)
same,outcome,[6],inactive
same,outcome,[7],inactive
same,outcome,[8],inactive
same,outcome,[9],inactive
same,outcome,[11],inactive
same,outcome,[12],inactive
same,outcome,[13],inactive
same,outcome,[14],inactive
same,outcome,[19],inactive
same,outcome,[15],inactive
same,outcome,[20],inactive
same,outcome,[17],inactive
same,outcome,[18],inactive
c1cc2ccc3cccc4ccc(c1)c2c34,outcome,[1],inactive
same,AC50,[2],10.7 µM (active)
same,outcome,[3],inactive
same,outcome,[4],inactive
same,outcome,[5],inactive
same,outcome,[6],inactive
same,outcome,[7],inactive
same,outcome,[8],inactive
same,outcome,[9],inactive
same,outcome,[10],inactive
same,outcome,[11],inactive
same,outcome,[12],inactive
same,outcome,[13],inactive
same,outcome,[14],inactive
same,outcome,[19],inactive
same,outcome,[15],inactive
same,outcome,[16],inactive
same,outcome,[20],inactive
same,outcome,[17],inactive
Cc1cc(-c2ccc(N)c(C)c2)ccc1N,outcome,[1],inactive
same,AC50,[2],26.7 µM (active)
same,outcome,[3],inactive
same,outcome,[4],inactive
same,outcome,[5],inactive
same,outcome,[7],inactive
same,AC50,[8],87.2 µM (active)
same,outcome,[8],inactive
same,outcome,[10],inactive
same,outcome,[11],inactive
same,outcome,[12],inactive
same,outcome,[13],inactive
same,AC50,[14],70.7 µM (active)
same,outcome,[14],inactive
same,outcome,[19],inactive
same,outcome,[15],inactive
same,outcome,[16],inactive
same,outcome,[20],inactive
same,outcome,[17],inactive
same,outcome,[18],inactive
